Screening data from PubChem BioAssay.
Compounds with a hit are over-represented: about 19% of the library has one in this group of screens.
IL-1B inflam inh: inflammasome signaling inhibition, IL-1 beta readout. THP-1 LPS/ATP IL-1B secretion, AlphaLISA, 16 h; active compounds read low. activity change, % at 57.5 µM. 360,000 compounds, 4.7% hits. AID 743279; in the data active means activity change below about -50%; inconclusive means mostly about -30% to -49%
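THP-1 cells pretreated 1 hr with compounds (up to 57.5 uM final), then stimulated with LPS (250 ng/mL final) plus ATP (1.25 mM final); secreted IL-1B measured by AlphaLISA after 16 hr, decreased signal indicating inhibition.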
TDP1 cell CPT: growth inhibition of DT40 Tdp1-/-;hTDP1 cells with camptothecin (screen for TDP1 inhibitors) | 420,000 compounds, 12% hits | chicken DT40 Tdp1-/-;hTDP1 cells + 20 nM CPT, ATP luminescence, 48 h | AID 686979 | Potency, µM (titrated, usually from 46.2 µM), hits mostly inhibitors; further: nearly all actives have a fitted effect of over 55% in size
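Chicken DT40 Tdp1-/- cells stably complemented with human TDP1 were seeded at 400 cells/well in medium containing 20 nM camptothecin, exposed to pin-transferred compounds, and grown at 37 °C for at least 48 hr. Viability was read as ATP luminescence.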
HT1080NT lethal: kills 2HG-producing HT-1080-NT fibrosarcoma cells. HT-1080-NT fibrosarcoma viability, CellTiter-Glo ATP luminescence, 48 h. Potency, µM (highest dose often 46.1 µM), usual class: cytotoxic. 360,000 compounds, 1.6% hits;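 further: NT is the 2HG producing partner of a matched IDH1 knockdown line; nearly all actives have a fitted effect of over 55% in size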
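Read-out is CellTiter-Glo luminescence after 10 minutes at room temperature, following 48 hours' compound treatment of HT-1080-NT cells (750 cells/well, RPMI, 5% FBS, 37 degrees C).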
DT40 TDP1 no CPT: qHTS for Inhibitors of human tyrosyl-DNA phosphodiesterase 1 (TDP1): qHTS in cells in absence of CPT. DT40 Tdp1-/- hTDP1 cells, no CPT, ATP luminescence, 48 h. Potency, µM (series often up to 46.2 µM), actives largely listed as inhibitors. 420,000 compounds, 15% hits. AID 686978, 2013; further: nearly all actives have a fitted effect of over 55% in size
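Camptothecin absent (DMSO only). Human TDP1-complemented DT40 knockout cells, 400 cells/well, 37 °C for minimum 48 hr; ATP measured via CellTiter-Glo, 30 min dark incubation, luminescence.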
HT1080 IDH1KD tx: kills HT-1080 cells with IDH1 knockdown. Potency, µM (series often up to 46.1 µM), usual class: cytotoxic. 360,000 compounds, 2% hits. AID 686971. HT-1080 IDH1 knockdown viability, ATP luminescence, 48 h
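CellTiter-Glo luminescence after 48 h compound exposure at 37 degrees C of IDH1-knockdown HT-1080 cells in 5% FBS RPMI. %Activity scaled between DMSO wells and cell-free media wells, with curves fitted and assigned curve classes.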
A number is an active result; i = inactive; ? = inconclusive; nt = no result shown; ! = a repeat was not active; [ ] = dose if it differs, or a comment. Unless noted, the call rests on the fitted dose curve; in most records, active means well fitted curve in the direction sought with a large enough effect; inconclusive means small, poorly fitted or top-dose-only effect, or another doubt; inactive means no such curve, though single readings can be large; an effect the other way counts as inactive or inconclusive.

SMILES | IL-1B inflam inh | TDP1 cell CPT | HT1080NT lethal | DT40 TDP1 no CPT | HT1080 IDH1KD tx
CC(C)(C)c1ccc(S(=O)(=O)Nc2ccc(C(O)(C(F)(F)F)C(F)(F)F)cc2)cc1 | i | 16µM | 18µM | 16µM | 21µM
COC(=O)CCNC(=O)CCc1ccc(S(=O)(=O)N2CCCCCC2)cc1 | i | i | i | i | i
COc1ccc(Cl)cc1C(=O)Nc1ccccc1N1CCN(C(=O)C(C)C)CC1 | ? | 29.1µM | i | 18.4µM | i
CCOC(=O)C(C)Oc1cccc2c(=O)n(CC(=O)NCCc3ccccc3)ccc12 (stereo not drawn) | -53.4 | i | i | i | i
Nc1ncnc2c1ncn2[C@@H]1O[C@H](COP(=O)(O)OP(=O)(O)OC[C@H]2OC(O)[C@H](O)[C@@H]2O)[C@@H](O)[C@H]1O (stereo partly drawn) | nt | i | nt | ? | nt
COCC(C)n1c(C)cc(C(=O)CN2C(=O)NC3(CCCCC3C)C2=O)c1C (stereo not drawn) | i | ? | i | 21µM | i
Cc1ccc(OCCCN2CCC(C(O)(c3ccccc3)c3ccccc3)CC2)cc1 | -52 | ? | ? | ? | 18µM
CCCCNC(=O)/C(C#N)=C/c1ccc(-c2ccc(S(=O)(=O)N3CCOCC3)cc2)o1 | i | 7.31µM | i | 10.3µM | i
COc1cccc(CN(C)C(=O)c2cccc(NC(=O)CC3SC(N4CCCCC4)=NC3=O)c2)c1OC (stereo not drawn) | i | ? | i | 18µM | i
NC(CSC(c1ccccc1)(c1ccccc1)c1ccccc1)C(=O)O (stereo not drawn) | i | 5.8µM | ? | 5.2µM | ?
COc1cccc(NC(=O)CC(C)S(=O)(=O)c2ccc3c(c2)NC(=O)CO3)c1 (stereo not drawn) | nt | i | nt | ? | nt
COc1ccccc1-c1cc(C(F)(F)F)nc(S(=O)(=O)CCCC(=O)Nc2cc(C)on2)n1 | -101.8 | 0.92µM | 9.2µM | 1.03µM | 4.11µM
COc1ccc(N=C2C(=Nc3ccc(OC)cc3)N(c3ccc(OC)cc3)C(=S)N2C(=O)c2ccc(OC)cc2)cc1 | ? | ? | i | 18.4µM | i
CCOC(=O)c1cnc2ccc(C)cc2c1NCCc1ccc(OC)c(OC)c1 | nt | 15µM | nt | 15µM | nt
Cc1c(CCOC(=O)C23CC4CC(CC(C)(C4)C2)C3)sc[n+]1Cc1ccccc1 | i | 4.1µM | ? | 2.9µM | 23µM
CCCc1nnc(SCC(=O)O)n1CC | i | i | i | i | i
Cc1cccc(C)c1-n1nnnc1C(c1ccnc2ccccc12)N(C)Cc1ccc(Cl)c(Cl)c1 (stereo not drawn) | i | i | i | ? | i
COc1ccc(F)cc1C(=O)C1CCCN(C(=O)c2ccccc2N(C)C)C1 (stereo not drawn) | i | ? | ? | 18.4µM | i
O=C(Nc1ccc(N2CCCCC2)cc1)c1ccc(F)cc1 | ? | i | i | ? | i
O=c1[nH][nH]c(=O)c2nc(Nc3ccccc3)ncc12 | i | i | i | i | i
COc1ccc(CCNC(=O)CCc2c(C)nc3cc(-c4cccc(F)c4)nn3c2C)cc1OC | nt | 8.2µM | nt | 8.2µM | nt
COc1ccc(OC)c(S(=O)(=O)N2CCC(n3c(C)nc4cccnc43)CC2)c1 | nt | ? | nt | i | nt
COc1ccc(-c2c(C)nn3c(N4CCC(C(=O)NCCN(C)C)CC4)cc(C)nc23)cc1OC | i | ? | ? | i | i
O=C(c1ccc(Oc2cc(Cl)cc(Cl)c2)o1)N1CCCCC1 | i | i | i | i | i
COc1ccc(C(=O)Nc2ccc(S(=O)(=O)N3CCCCC3C)cc2)c(OC)c1OC (stereo not drawn) | -59 | 18µM | ? | 16µM | ?
SMILES | IL-1B inflam inh | TDP1 cell CPT | HT1080NT lethal | DT40 TDP1 no CPT | HT1080 IDH1KD tx
Clc1ccc(-c2csc(N/N=C/c3ccco3)n2)cc1 | i | ? | i | 7.3µM | i
O=C(c1ccc(F)cc1)C1CCN(CCn2c(=O)[nH]c3ccccc3c2=O)CC1 | i | 7.3µM! | ? | ? | i
Cc1cccc(-n2c(SCC(=O)NCC3CCCO3)nc3ccccc3c2=O)c1C (stereo not drawn) | i | 14.6µM | i | 23.1µM | i
CCN(c1ccccc1)S(=O)(=O)c1ccc(Cl)c(NC(=O)CN(C)C2CCN(C)CC2)c1 | -54.6 | ? | ? | 16.4µM | 23.1µM
N#C/C(=N\Nc1cccc(C(F)(F)F)c1)C(=O)c1csc(-c2cccnc2)n1 | i | 16µM | i | 26µM | ?
O=C(NCCN1CCOCC1)c1cccc(S(=O)(=O)NCc2ccccc2)c1 | i | i | i | i | i
Cc1nc(SCC(=O)N2CCN(c3ccccc3)CC2)n[nH]1 | i | i | i | i | i
C[C@]12c3[nH]c4ccc(Cl)cc4c3CCN1C(=O)[C@@H](CC(=O)NCCc1ccccn1)C[C@@H]2C(=O)N1CCCCC1 | i | ? | i | 26µM | i
CN(C(=O)c1cccc(NC(=O)Cc2cccc(NC(=O)C3CCCN(C(=O)C4CCC4)C3)c2)c1)C1CCC1 (stereo not drawn) | i | ? | i | 23.1µM | i
CC(=O)Nc1cc(-c2ccc(F)cc2)cn2c(-c3ccc(F)cc3)cnc12 | i | 16.4µM | ? | 18.4µM | ?
COc1ccc(S(=O)(=O)NCC2CCCO2)cc1NC(=O)c1ccccc1F (stereo not drawn) | i | i | ? | i | ?
Cc1cc2[nH]c3ccccc3c2c(C)n1 | -94 | ? | i | 16µM | ?
Nc1cc(=O)[nH]c(SCC(=O)NCCC2=CCCCC2)n1 | i | i | i | i | i
O=S(=O)(Nc1ccc(N2CCOCC2)cc1)c1cc(Cl)ccc1Cl | i | i | i | 12µM | i
CCOc1ccc(NC(=S)NC(=O)c2ccco2)cc1 | i | i | i | 29.1µM | i
O=C(CCN1C(=O)/C(=C\c2ccccc2Cl)SC1=S)N1CCN(c2ccccc2)CC1 | -107.1 | 16.4µM | i | 10.3µM | i
CCN(CC)c1cc2c(cc1F)c(=O)c(S(=O)(=O)c1ccc(OC)cc1)cn2Cc1ccccc1 | nt | ? | nt | 23.1µM | nt
CC(C)c1cc(NC(=O)c2ccccc2)cc(C(C)C)c1O | -57 | i | i | ? | i
CCCCN(CC)CCCNC(=O)c1cc2c(=O)[nH]c3ccccc3c2s1 | -73 | ? | ? | 23µM | ?
CC(Nc1nc(-c2ccc(F)cc2)cs1)c1nc2cc(C(F)(F)F)ccc2n1CCOCCO (stereo not drawn) | i | ? | i | ? | i
CC(=O)Nc1ccc(NC(=O)C2(C)Cc3c(-c4cccc(C(F)(F)F)c4)ccnc3O2)cc1 (stereo not drawn) | i | ? | i | ? | i
C/C(=N\NC(=O)c1c[nH]c2ccccc12)c1ccc(C)s1 | i | i | i | i | i
O=C(NC1CCCC1)c1cccc(S(=O)(=O)N2CCCC2)c1 | i | i | i[9.24 µM] | i | i
O=S(=O)(c1ccc(Br)cc1Cl)N1CCN(CCO)CC1 | i | i | i | i | i
Cc1cccc(C)c1NC(=O)c1nc(S(=O)(=O)Cc2ccccc2F)ncc1Cl | nt | 1.26µM | nt | 5.01µM | nt
Cc1cc(C)c2c(=O)cc(C(=O)Nc3sc4c(c3C#N)CCCC4)oc2c1 | nt | i | nt | ? | nt
COC(=O)[C@]12CCCCC=C1N(Cc1cccc3ccccc13)C(=O)[C@H](CC(=O)NCCC(C)C)C2 | i | 18µM | ? | 15µM | ?
